Screening results (PubChem)
A selection: hits, their analogues and other compounds. The true share with any hit is near 8.6%.
LASV entry inh: Lassa virus entry inhibition; Lassa virus pseudotyped entry inhibition, cell-based qHTS; Potency, µM (doses to about 49.2 µM), actives largely listed as inhibitors; 18,000 compounds, 4.1% hits
Marburg entry: inhibitors of Marburg virus binding or entry into cells. Potency, µM (series often up to 49.2 µM), usual class: inhibitors. 18,000 compounds, 6.5% hits. Marburg virus pseudotype entry/binding inhibition, cell-based
Numbers stand for hits; 0 = inactive; ? = inconclusive; - = no result given; ! = repeats disagree; [ ] = remark or other dose. The call rests on the fitted dose curve; tested in HEK293 cells.

SMILES	LASV entry inh	Marburg entry
C=CCNC1=C2C[C@@H](C)C[C@H](OC)[C@H](O)[C@@H](C)/C=C(\C)[C@H](OC(N)=O)[C@@H](OC)/C=C\C=C(/C)C(=O)NC(=CC1=O)C2=O	3.5µM!	?
O=C(OCc1cn([C@H]2C[C@H](c3ccc(Cl)cc3)N(Cc3cccs3)C[C@H]2O)nn1)c1ccccc1	0	?
COC1=C[C@H](C(=O)NCCNC(C)=O)[C@@]2(C)Cc3ccccc3[C@@H]2CC1=O	-	0[8.59 µM]
Cc1ccc(O)c([C@H](CCN(C(C)C)C(C)C)c2ccccc2)c1	?	10µM
COc1ccc(O[C@H]2C=C[C@@H](c3ccccc3)O[C@H]2CON=C(C)CCN2CCCc3nc(C)c(C)cc32)cc1	0[8.59 µM]	?
CCCCCCCCCCCCC[N+](C)(C)Cc1ccccc1	17.8µM	8.91µM
Cc1cccc(CNc2ncnc3ccc(-c4ccc5c(c4)OCO5)cc23)c1	0	0
CC(C)CON=C1C[C@@H](O)[C@@H](O)[C@@H]2[C@H]3C(=O)N(Cc4ccccc4)C(=O)[C@@H]3CC[C@@H]12	0[8.59 µM]	0[8.59 µM]
CCOC(=O)Nc1ccc2c(c1)N(C(=O)CN(C)C)c1ccccc1CC2	?	40µM
CC(C)C1C(=O)N(Cc2cn(CCC3OCCCO3)nn2)CCS(=O)(=O)N1Cc1ccc(-c2ccc(F)cc2)cc1 (centres undefined)	0	?
CN1C[C@H](C(=O)N[C@]2(C)O[C@@]3(O)[C@H]4CCCN4C(=O)[C@H](Cc4ccccc4)N3C2=O)C[C@H]2c3cccc4[nH]cc(c34)C[C@@H]21	0	0
O=S1(=O)C=CCN1C1CCCC1	0	0
COc1ccc2c(c1)c(CC(=O)OCC(=O)O)c(C)n2C(=O)c1ccc(Cl)cc1	0	0
O=S(=O)(N[C@@H](CO)Cc1ccccc1)c1cc(Cl)ccc1F	0	0
CC(C)=CCC[C@](C)(O[C@@H]1O[C@H](CO)[C@@H](O)[C@H](O)[C@H]1O)[C@H]1CC[C@]2(C)[C@@H]1[C@H](O)C[C@@H]1[C@@]3(C)CC[C@H](O[C@@H]4O[C@H](CO)[C@@H](O)[C@H](O)[C@H]4O[C@@H]4O[C@H](CO)[C@@H](O)[C@H](O)[C@H]4O)C(C)(C)[C@@H]3[C@@H](O)C[C@]12C	0	?
C/C=C/c1ccc(OC)cc1	0	0
CN1C[C@H](C(=O)N[C@]2(C)O[C@@]3(O)C4CCCN4C(=O)[C@H](Cc4ccccc4)N3C2=O)C[C@@H]2c3cccc4[nH]cc(c34)C[C@H]21 (some centres undefined)	?	13µM
COC(=O)C1=C(C)N(Cc2ccccc2)C(=O)NC1c1cccc(F)c1 (centres undefined)	0[8.59 µM]	0[8.59 µM]
CC(=O)Oc1cc2c(c(C)c1OC(C)=O)CC=C1[C@]3(C)CC[C@]4(C)CC[C@@](C)(C(=O)O)CC4[C@]3(C)CC[C@]12C (some centres undefined)	20µM	11µM
CC(=O)OC[C@H]1O[C@H](CCON=C(C)CCC(=O)OC[C@H]2O[C@H](C#Cc3ccccc3)C=C[C@H]2Oc2ccc(C)cc2)C=C[C@H]1OC(C)=O	0[8.59 µM]	0[8.59 µM]
COc1cc2nc(N3CCN(C(=O)C4COc5ccccc5O4)CC3)nc(N)c2cc1OC (centres undefined)	0	?
CCN(CC)CC(O)CN1CCCCc2nc(C)c(C)cc21 (centres undefined)	0[8.59 µM]	0[8.59 µM]
Cc1cccc(CNc2ncnc3ccc(-c4ccccc4CN(C)C)cc23)c1	?	10µM
O=C(/C=C/c1ccc(O)cc1)c1ccc(O)cc1O	0	0
COc1ccc(/C=C/c2cc(O)cc(O)c2)cc1	0	0
SMILES	LASV entry inh	Marburg entry
CC(C)CNC(=O)c1cn(C2CCN(Cc3nc4ccccc4s3)CC2)nn1	0	2.8µM
COC(=O)C1=C(C(=O)OC)[C@@H]2Nc3ccccc3[C@@]23C[C@@H](C(=O)OC)N(C(=O)NC(C)(C)C)C3=N1	0[8.59 µM]	0[8.59 µM]
CCN1C(=NCCCCO)NC(c2cccc(C(F)(F)F)c2)C(C(=O)OC)=C1C (centres undefined)	0[8.59 µM]	0[8.59 µM]
COc1cc(CO[C@H]2C=C[C@@H](c3ccccc3)O[C@H]2CO)cc(OC)c1	0[8.59 µM]	?
c1ccc(-c2nc(-c3cccc4ccccc34)c(Nc3ccc4ccccc4c3)o2)cc1	0	0
CCn1c(-c2nonc2N)nc2c(C#CCN)ncc(OCCCN)c21	0	?
C[C@H]1O[C@@H](O[C@H]2[C@@H](O)C[C@H](O[C@H]3[C@@H](O)C[C@H](O[C@H]4CC[C@@]5(C)[C@H](CC[C@@H]6[C@@H]5CC[C@]5(C)[C@@H](C7=CC(=O)OC7)CC[C@]65O)C4)O[C@@H]3C)O[C@@H]2C)C[C@H](O)[C@@H]1O	?	0.089µM
COc1cc(N2CCN(C(C)C)CC2)ccc1Nc1nc(Nc2ccc(F)cc2C(N)=O)c2cc[nH]c2n1	?	14µM
COc1cc(-c2ccc(C(F)(F)F)cn2)cc2c1OCCN(S(=O)(=O)C[C@]13CC[C@H](CC1=O)C3(C)C)C2	12.6µM	?
CC(=O)[C@]12C[C@@H]3CCCN(C(=O)N[C@@H]1c1ccccc1)[C@@H]32	0[8.59 µM]	0[8.59 µM]
COc1ccc(CCN(C)CCCOc2ccc(S(=O)(=O)c3[nH]c4ccccc4c3C(C)C)cc2)cc1OC	14µM	4µM
COc1cc(C)c(Cc2cnc(N)nc2N)cc1OC	0	0
Cc1ccc([S+](=O)([O-])N[C@@H]2COC(=O)CC=C[C@H](C)COC(=O)N[C@@H](C)C(=O)CC=C[C@H]2C)cc1	0[8.59 µM]	0[8.59 µM]
O[C@@](CCN1CCCCC1)(c1ccccc1)[C@@H]1C[C@H]2C=C[C@@H]1C2	0	?
O=C1Cc2c([nH]c3ccc(Br)cc23)-c2ccccc2N1	0	0
c1ccc(Nc2ncc(-c3ccccc3)o2)cc1	5µM	0
Clc1ccccc1-c1nccc(-n2ccnc2)n1	0	0
NC[C@H](O)c1ccc(O)c(O)c1	0	28µM
C[C@]12CCC3C(CC[C@]4(O)CC(O)CC[C@@]34C=O)[C@]1(O)CCC2C1=CC(=O)OC1 (some centres undefined)	11.2µM	10µM
C[N+](C)(CCCCCC[N+](C)(C)CCCN1C(=O)c2ccccc2C1=O)CCCN1C(=O)c2ccccc2C1=O	0	0
Cc1ccc2[nH]nc(C(=O)N3CCOc4ccc(CN5CCc6sccc6C5)cc4C3)c2c1	0	?
CC1=C[C@@H](COCc2ccccc2)O[C@@]2(C1)C(=O)Nc1cccc(Br)c12	0[8.59 µM]	0[8.59 µM]
C[N+](C)(C)CCCCCC[N+](C)(C)C	0	0
Cc1c(-c2ccc(O)cc2)nn(-c2ccc(O)cc2)c1-c1ccc(OCCN2CCCCC2)cc1	32µM	4µM
CCC[C@H]1CN(c2ccc(Br)cc2)C(=O)[C@H]1CC(=O)Nc1ccccc1	0	?
CC[C@]1(O)CC2CN(CCc3c([nH]c4ccccc34)[C@@](C(=O)OC)(c3cc4c(cc3OC)N(C)[C@H]3[C@@](O)(C(N)=O)[C@H](O)[C@]5(CC)C=CCN6CC[C@]43[C@@H]65)C2)C1 (some centres undefined)	0	?
